The subject of assay [1] is HaCat. Kind of assay: Cytotoxic Profiling of Annotated Libraries Using Quantitative High-Throughput Screening (AID 1296008). For max response: % is set by controls: 0 for no effect and ±100 for the full control effect. Note: nearly all actives have a fitted effect of over 60% in size. Note: potency is the fitted concentration of half-maximal effect. The settings on record: Five cell lines viability, CellTiter-Glo ATP luminescence, 48-72 h; max response: hits give low values. In short, it runs like this:
(§1)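 Compounds were pin-transferred onto cells and incubated 48 or 72 hr at 37 degree Celsius, 95% humidity. CellTiter-Glo was added, plates sat 10 min at room temperature, then ATP-coupled luminescence was imaged as the viability read-out.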
A general note: Cellular ATP, detected with luciferase, serves as a proxy for viable cell number.

A further assay has as its system KB-3-1. The assay is described as above. The settings on record: Five cell lines viability, CellTiter-Glo ATP luminescence, 48-72 h; max response: hits give low values. In short, it runs like this: as §1
Another assay concerns C33A. Put plainly: Primary qHTS to identify gynecologic anti-cancer compounds using libraries of approved drugs and bioactive compounds (AID 1345084). Note: % is set by controls: 0 for no effect and ±100 for the full control effect; nearly all actives have a fitted effect of over 55% in size. The settings on record: Gynecologic cancer cell panel viability, ATPlite luminescence, 48 h; series mostly up to 57.5 µM. In short, it runs like this: (§2)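 Cell viability after 48 h drug treatment, ATPlite luminescence readout; five doses.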

A further assay has as its system CAOV3. The assay is described as above. The note with it: Gynecologic cancer cell panel viability, ATPlite luminescence, 48 h; series mostly up to 57.5 µM. In outline: as §2
The test system of a further assay is CASKI. The assay is described as above. The settings on record: Gynecologic cancer cell panel viability, ATPlite luminescence, 48 h; series mostly up to 57.5 µM. In outline:
as §2

A further assay concerns Es-2. Described as above. The settings on record: Gynecologic cancer cell panel viability, ATPlite luminescence, 48 h; series mostly up to 57.5 µM. In outline:
as §2

The subject of another assay is HeLa. The assay is described as above. The note with it: Gynecologic cancer cell panel viability, ATPlite luminescence, 48 h; series mostly up to 57.5 µM. In short, it runs like this: as §2
In the next assay the test system is Hek293T. The assay is described as above. The settings on record: Gynecologic cancer cell panel viability, ATPlite luminescence, 48 h, control line for the selectivity index; series mostly up to 57.5 µM. In outline: as §2
For the next assay, the system named is JEG-3. The description is as above. The settings on record: Gynecologic cancer cell panel viability, ATPlite luminescence, 48 h; series mostly up to 57.5 µM. In outline:
as §2

The test system of another assay is OV90. The assay is described as above. The settings on record: Gynecologic cancer cell panel viability, ATPlite luminescence, 48 h; series mostly up to 57.5 µM. In outline:
as §2

Assay [2] relates to NIH3T3. Kind of assay: Cytotoxic Profiling of Annotated Libraries Using Quantitative High-Throughput Screening (AID 1296008). For max response: % is set by controls: 0 for no effect and ±100 for the full control effect. Note: nearly all actives have a fitted effect of over 60% in size. Note: potency is the fitted concentration of half-maximal effect. The note with it: Five cell lines viability, CellTiter-Glo ATP luminescence, 48-72 h; max response: hits give low values. In outline:
as §1

Assay [3] relates to HACAT. Kind of assay: qHTS assay to identify novel small-molecules to repurpose for Merkel cell carcinoma treatment (AID 1296009). Note: nearly all actives have a fitted effect of over 60% in size. The note with it: MCC and control cell lines, CellTiter-Glo viability, 72 h; at 44.8 µM (top of the series) unless noted. In short, it runs like this: (§3)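 Viability readout: ATP luminescence (CellTiter-Glo) after 72 hr drug exposure at 37 degree celsius. Dose-response format was 8 points for NPC and 11 points for MIPE; data normalized to in-plate controls.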
A general note: In qHTS, concentration-response curves come from the screen itself.

The next assay concerns PA-1. Put plainly: Primary qHTS to identify gynecologic anti-cancer compounds using libraries of approved drugs and bioactive compounds (AID 1345084). Note: % is set by controls: 0 for no effect and ±100 for the full control effect; nearly all actives have a fitted effect of over 55% in size. The note with it: Gynecologic cancer cell panel viability, ATPlite luminescence, 48 h; series mostly up to 57.5 µM. In short, it runs like this:
as §2

For assay [4], the system named is NIH3T3. Kind of assay: qHTS assay to identify novel small-molecules to repurpose for Merkel cell carcinoma treatment (AID 1296009). Note: nearly all actives have a fitted effect of over 60% in size. The note with it: MCC and control cell lines, CellTiter-Glo viability, 72 h; series mostly up to 44.8 µM. In outline: as §3

Records with an inconclusive call do not appear. Unmarked numbers belong to inactive results. Calls of active or inactive are those of the source. Calls come from the whole dose curve; as a rule, active = well fitted curve in the direction sought with a large enough effect; inconclusive = small, poorly fitted or top-dose-only effect, or another doubt; inactive = no such curve, though single readings can be large; an effect the other way counts as inactive or inconclusive.

On to `COc1ccc(S(=O)(=O)n2cnc3cc(C)c(C)cc32)cc1`, for which the max response was -14.6% in the assay on HaCat [1] and -13.8% in the assay on KB-3-1. Moreover, the Potency entry with C33A, in the assay on CAOV3, in the assay with CASKI, with Es-2, in the assay with HeLa and with Hek293T was “inactive” throughout. Also, the Potency result in the assay on JEG-3 and in the assay on OV90 was “inactive” each time.

On to `O=S(=O)(c1ccc(Cl)cc1)N1CCN(c2ccnc3cc(Cl)ccc23)CC1`, for which the outcome with HaCat [1] and with HACAT [3] was inactive. The max response with NIH3T3 [2] was 3.17%. Also, the Potency entry in the assay on CAOV3, in the assay on CASKI, in the assay on Es-2, in the assay with HeLa, in the assay with Hek293T and with JEG-3 was “inactive” throughout. The Potency result with OV90 and in the assay with PA-1 was “inactive” each time.

Take `CC(=O)O[C@H]1CC2C(COC(=O)CC(C)C)=CO[C@@H](OC(=O)CC(C)C)C2[C@]12CO2` (stereo not given in full): the max response in the assay on HaCat [1] was -12.1%. In the assay with NIH3T3 [2], the result was inactive. Also, the Potency entry with NIH3T3 [4], in the assay on C33A, in the assay on Es-2, in the assay on HeLa, in the assay on Hek293T and in the assay with JEG-3 was “inactive” each time. In the assay on OV90, the Potency result was “inactive”.

Turning to `CC(=O)O[C@@H]1C2=C(O)C(=O)[C@](C)(OC(C)=O)C(=O)C2=CO[C@@]12O[C@@H](C)CC[C@H]2OC(C)=O`, the outcome with HaCat [1] was inactive. The max response in the assay on NIH3T3 [2] was -10.7%. In addition, the outcome in the assay with HACAT [3] is “inactive [at 17.4 µM]”. The Potency entry with C33A, in the assay with CASKI, in the assay with Es-2, with HeLa, in the assay with Hek293T and in the assay on JEG-3 was “inactive” in each case. Besides, the Potency result with OV90 and in the assay with PA-1 was “inactive” each time.

Turning to `COC(=O)c1ccc2c(c1)nc(NC(=O)c1ccccc1)n2CCCc1ccccc1`, the result in the assay with HaCat [1] and in the assay with HACAT [3] was inactive. In addition, in the assay on NIH3T3 [2], the max response is 1.52%. Moreover, the Potency result in the assay with C33A, in the assay on CAOV3, in the assay on CASKI, with Es-2, in the assay on HeLa and in the assay with Hek293T was “inactive” throughout. Further, the Potency result with JEG-3, in the assay with OV90 and in the assay with PA-1 was “inactive” throughout.

As to `C=C1C(=O)O[C@@H]2C[C@@]3(C)C[C@@H](O)C[C@H](C)C3=C[C@H]12`, the max response in the assay on HaCat [1] is -8.34%. Also, in the assay on KB-3-1, the outcome was inactive. The Potency result in the assay on C33A, in the assay with CAOV3, with CASKI, with HeLa, in the assay on Hek293T and in the assay with JEG-3 was “inactive” each time. For the same compound, the Potency entry in the assay with OV90 and with PA-1 was “inactive” each time.

In the case of `CC(=O)OC[C@]12[C@H](OC(C)=O)C(=O)[C@@H]3[C@@H](O)[C@@]14O[C@@]3(C)COC(=O)c1cccnc1[C@@H](C)[C@H](C)C(=O)O[C@@H]([C@H](O)[C@@H]2OC(C)=O)[C@]4(C)O`, in the assay with HaCat [1], the compound was classed as inactive. For the same compound, in the assay on NIH3T3 [2], the max response is -17.4%. The outcome in the assay with HACAT [3] is “inactive [at 17.4 µM]”. The Potency entry with C33A, with CAOV3, with CASKI, in the assay with Es-2, with HeLa and with Hek293T was “inactive” throughout. Besides, the Potency entry with JEG-3, in the assay with OV90 and in the assay on PA-1 was “inactive” throughout.

On to `Cc1cn2cc(C(=O)N(C)CCO)cc(NC3CCOc4cccc(C)c43)c2n1` (stereo not given), for which the max response with HaCat [1] was -18.4%. Further, in the assay with KB-3-1, the call was inactive. Besides, the Potency result with C33A, in the assay on CAOV3, in the assay with CASKI, in the assay on Es-2, with HeLa and with Hek293T was “inactive” throughout. In addition, the Potency result in the assay with JEG-3, in the assay on OV90 and in the assay with PA-1 was “inactive” each time.

As to `C/C=C\NC(=O)C1NC(=O)C(CC(N)=O)NC(=O)C(NC(=O)C(=O)C(C)CC)Cc2ccc(O)c(c2)-c2cccc3c2NC(=O)C3(O)C1O` (stereo not given), the result in the assay with HaCat [1] was inactive. Also, the max response in the assay on NIH3T3 [2] was -19%. For the same compound, the outcome in the assay on HACAT [3] was “inactive [at 17.4 µM]”. Besides, the Potency entry in the assay with C33A, in the assay on CASKI, in the assay with Es-2, in the assay on HeLa, with Hek293T and in the assay with JEG-3 was “inactive” throughout. Besides, in the assay with OV90, the Potency result is “inactive”.

`COc1cc(CCc2ccc(OCC=C(C)C)cc2)cc(OC)c1OC`: the compound was classed as inactive in the assay with HaCat [1] and in the assay with HACAT [3]. For the same compound, the max response with NIH3T3 [2] is -1.52%. In addition, the Potency result with C33A, in the assay with CAOV3, in the assay on CASKI, with Es-2, in the assay on HeLa and with Hek293T was “inactive” in each case. Besides, the Potency result with JEG-3, in the assay on OV90 and in the assay on PA-1 was “inactive” in each case.

For `CC(=O)OC1CC(O)(C(C)C)C2C(OC(=O)c3ccc(O)cc3)C=C(C)C(=O)CC12C` (stereo not given), the outcome in the assay on HaCat [1] was inactive. The max response with NIH3T3 [2] is 0.784%. Also, in the assay with HACAT [3], the outcome was “inactive [at 17.4 µM]”. Moreover, the Potency result in the assay with C33A, in the assay with CAOV3, in the assay on CASKI, in the assay on Es-2, with HeLa and in the assay with Hek293T was “inactive” in each case. Besides, the Potency entry in the assay on JEG-3 and in the assay on PA-1 was “inactive” each time.

Regarding `C[C@H]1CC[C@@]2(OC1)O[C@H]1CC3[C@@H]4CC[C@@H]5C[C@@H](O[C@@H]6O[C@H](CO)[C@@H](O[C@@H]7O[C@@H](C)[C@H](O)[C@@H](O)[C@H]7O)[C@H](O)[C@H]6O[C@@H]6O[C@H](CO)[C@@H](O)[C@H](O)[C@H]6O)CC[C@]5(C)C4CC[C@]3(C)[C@H]1[C@@H]2C` (stereo not given in full), the max response in the assay with HaCat [1] was -24.5%; in the assay with KB-3-1, 0.898%. Also, the activity change, negative = cytotoxicity in the assay on C33A is -15.7% [at 11.6 µM]; in the assay on CAOV3 it was -14.9% [at 11.6 µM]; in the assay with CASKI, 2.17% [at 11.6 µM]; with Es-2, 0.261% [at 11.6 µM]; with HeLa it was 24.8% [at 11.6 µM]; with Hek293T it was -22.5% [at 11.6 µM]. Besides, the figures for the activity change, negative = cytotoxicity in the assay on JEG-3 and in the assay on OV90 were 3.99% [at 11.6 µM] and -17.7% [at 11.6 µM], respectively.

As to `C[C@@H]1CCCN1CCc1cc2cc(-c3ccc(C#N)cc3)ccc2o1`, the results for the max response in the assay with HaCat [1] and with KB-3-1 were -29.3% and -23.6%, respectively. For the same compound, the Potency result in the assay with C33A, in the assay with CAOV3, with CASKI, with Es-2, in the assay with HeLa and in the assay on JEG-3 was “inactive” throughout.

`COc1cc2nc(N3CCN(C(=O)c4ccco4)C4CCCCC43)nc(N)c2cc1OC` (stereo not given): the max response in the assay on HaCat [1] was 4.28%. Also, the Potency in the assay with KB-3-1 is 20.6 µM (active). Further, the Potency result with C33A, with CASKI, with Es-2, in the assay on HeLa, in the assay with Hek293T and with JEG-3 was “inactive” throughout. The Potency result with OV90 was “inactive”.

`CC(=O)C1=CCC2C3CC=C4CC(O)CC(O)C4(C)C3C(O)CC12C` (stereo not given): the max response with HaCat [1] was 1.07%. For the same compound, the outcome in the assay on NIH3T3 [2] was inactive. In addition, the Potency entry in the assay with NIH3T3 [4], in the assay with CAOV3, with HeLa, in the assay on Hek293T, with JEG-3 and with OV90 was “inactive” throughout. In addition, the Potency result in the assay on PA-1 is “inactive”.

For the origin of these results see PubChem BioAssay (NCATS).
